These results are taken from ChEMBL document CHEMBL1961873, “Compounds: GSK PKIS; Assays: Nanosyn kinase panel” (2012).

Usually inhibition stands for the relative decrease from the control value, in per cent.

Several values for one entry are separate records, joined by “and”; a condition that tells them apart may be missing. Identical values can stand only once.

Experiment [1] addresses T1, Ephrin type-B receptor 2 (Homo sapiens) (UniProt P29323).
T1 sequence (whole entry): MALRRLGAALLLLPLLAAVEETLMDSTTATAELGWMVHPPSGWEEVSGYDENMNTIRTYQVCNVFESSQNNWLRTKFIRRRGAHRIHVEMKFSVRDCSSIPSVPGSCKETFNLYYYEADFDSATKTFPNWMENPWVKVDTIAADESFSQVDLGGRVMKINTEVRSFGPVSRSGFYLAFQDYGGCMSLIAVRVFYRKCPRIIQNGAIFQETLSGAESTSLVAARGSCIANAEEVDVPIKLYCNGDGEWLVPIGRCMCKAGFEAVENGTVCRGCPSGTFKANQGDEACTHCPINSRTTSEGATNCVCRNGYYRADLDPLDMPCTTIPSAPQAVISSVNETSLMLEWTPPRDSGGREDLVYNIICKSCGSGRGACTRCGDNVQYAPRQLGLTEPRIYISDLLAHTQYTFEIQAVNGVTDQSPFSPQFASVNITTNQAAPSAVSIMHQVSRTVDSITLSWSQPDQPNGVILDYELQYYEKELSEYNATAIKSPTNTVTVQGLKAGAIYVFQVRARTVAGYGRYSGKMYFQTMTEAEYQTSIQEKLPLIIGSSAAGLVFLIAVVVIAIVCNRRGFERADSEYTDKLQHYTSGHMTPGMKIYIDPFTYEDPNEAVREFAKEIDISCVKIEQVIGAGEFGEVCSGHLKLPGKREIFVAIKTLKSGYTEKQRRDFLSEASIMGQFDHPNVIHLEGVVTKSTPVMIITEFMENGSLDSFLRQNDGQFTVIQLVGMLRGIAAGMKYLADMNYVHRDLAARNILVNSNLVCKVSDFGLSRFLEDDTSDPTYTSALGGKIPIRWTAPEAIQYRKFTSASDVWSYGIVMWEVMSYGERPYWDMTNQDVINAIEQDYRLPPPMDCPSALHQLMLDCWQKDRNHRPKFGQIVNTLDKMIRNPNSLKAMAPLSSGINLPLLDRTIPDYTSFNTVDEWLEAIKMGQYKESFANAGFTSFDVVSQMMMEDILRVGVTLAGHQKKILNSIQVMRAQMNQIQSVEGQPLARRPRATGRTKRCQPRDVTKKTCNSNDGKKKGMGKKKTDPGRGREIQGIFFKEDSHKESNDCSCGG
The conditions noted are these: at 1 µM.

Experiment [2] addresses T2, Ephrin type-B receptor 3 (Homo sapiens) (UniProt P54753).
T2 sequence (whole entry): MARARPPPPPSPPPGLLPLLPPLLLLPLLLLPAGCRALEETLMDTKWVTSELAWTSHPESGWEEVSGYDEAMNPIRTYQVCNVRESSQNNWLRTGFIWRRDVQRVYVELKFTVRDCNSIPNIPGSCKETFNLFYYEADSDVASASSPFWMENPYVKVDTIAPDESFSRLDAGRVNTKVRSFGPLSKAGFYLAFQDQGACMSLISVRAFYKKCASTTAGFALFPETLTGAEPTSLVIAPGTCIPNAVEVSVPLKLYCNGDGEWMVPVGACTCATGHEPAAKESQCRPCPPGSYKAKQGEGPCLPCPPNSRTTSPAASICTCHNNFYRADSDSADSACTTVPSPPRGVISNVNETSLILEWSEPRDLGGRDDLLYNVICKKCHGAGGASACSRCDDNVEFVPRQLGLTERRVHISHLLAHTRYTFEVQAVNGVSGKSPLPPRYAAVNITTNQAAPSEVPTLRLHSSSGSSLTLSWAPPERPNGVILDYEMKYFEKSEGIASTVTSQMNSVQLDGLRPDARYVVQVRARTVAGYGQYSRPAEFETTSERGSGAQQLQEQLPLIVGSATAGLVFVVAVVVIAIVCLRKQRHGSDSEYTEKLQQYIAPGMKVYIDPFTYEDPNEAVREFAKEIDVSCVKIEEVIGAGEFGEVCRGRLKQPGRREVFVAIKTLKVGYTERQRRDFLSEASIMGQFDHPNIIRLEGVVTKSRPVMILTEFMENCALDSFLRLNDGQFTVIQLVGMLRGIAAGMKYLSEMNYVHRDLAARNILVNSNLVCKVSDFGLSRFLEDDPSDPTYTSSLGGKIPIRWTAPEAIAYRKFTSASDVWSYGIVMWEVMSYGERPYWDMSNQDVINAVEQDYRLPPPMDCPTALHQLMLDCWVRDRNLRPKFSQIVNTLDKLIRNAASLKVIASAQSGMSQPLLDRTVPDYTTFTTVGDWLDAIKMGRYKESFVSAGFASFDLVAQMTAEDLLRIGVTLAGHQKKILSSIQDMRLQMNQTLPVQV
The conditions noted are these: at 0.1 µM.

Experiment [3] concerns the target T2, Ephrin type-B receptor 3 (Homo sapiens). The conditions noted are these: at 1 µM.
The target in experiment [4] is T3, Ephrin type-B receptor 4 (Homo sapiens) (UniProt P54760).
T3 sequence (whole entry): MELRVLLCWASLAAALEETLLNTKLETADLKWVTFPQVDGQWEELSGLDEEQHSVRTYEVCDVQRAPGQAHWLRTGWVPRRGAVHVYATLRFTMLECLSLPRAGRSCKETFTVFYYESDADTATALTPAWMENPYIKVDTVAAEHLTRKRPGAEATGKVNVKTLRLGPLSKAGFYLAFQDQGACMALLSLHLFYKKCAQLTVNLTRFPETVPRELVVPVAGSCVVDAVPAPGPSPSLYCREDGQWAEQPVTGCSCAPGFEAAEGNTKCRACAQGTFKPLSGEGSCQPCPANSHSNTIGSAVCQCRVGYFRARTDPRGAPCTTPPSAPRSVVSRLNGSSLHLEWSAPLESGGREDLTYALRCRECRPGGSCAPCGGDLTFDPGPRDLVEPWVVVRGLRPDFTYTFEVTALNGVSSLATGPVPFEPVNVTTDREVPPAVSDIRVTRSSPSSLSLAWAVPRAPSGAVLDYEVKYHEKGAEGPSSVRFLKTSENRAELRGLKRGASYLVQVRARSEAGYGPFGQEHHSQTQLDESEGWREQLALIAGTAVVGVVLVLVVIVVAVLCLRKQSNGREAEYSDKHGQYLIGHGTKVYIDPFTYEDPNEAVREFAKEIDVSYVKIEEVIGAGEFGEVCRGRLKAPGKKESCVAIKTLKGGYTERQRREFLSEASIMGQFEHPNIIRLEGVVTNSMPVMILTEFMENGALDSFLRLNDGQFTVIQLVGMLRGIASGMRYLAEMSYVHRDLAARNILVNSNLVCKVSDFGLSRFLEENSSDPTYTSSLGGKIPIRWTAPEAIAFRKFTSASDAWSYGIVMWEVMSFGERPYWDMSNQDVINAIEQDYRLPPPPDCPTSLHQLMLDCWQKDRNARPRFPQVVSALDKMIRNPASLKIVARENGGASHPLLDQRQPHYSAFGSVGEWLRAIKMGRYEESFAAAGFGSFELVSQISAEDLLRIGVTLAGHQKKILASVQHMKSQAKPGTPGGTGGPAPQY
Particulars: at 0.1 µM.

The target of experiment [5] is T3, Ephrin type-B receptor 4 (Homo sapiens). Particulars: at 1 µM.
Experiment [6] addresses Receptor tyrosine-protein kinase erbB-2 (Homo sapiens) (UniProt P04626). Particulars: at 0.1 µM.
For experiment [7] the target is unchanged. Particulars: at 1 µM.
Experiment [8] addresses Receptor tyrosine-protein kinase erbB-4 (Homo sapiens) (UniProt Q15303). The conditions noted are these: at 0.1 µM.
Experiment [9] shares this target. The conditions noted are these: at 1 µM.
The target of experiment [10] is Tyrosine-protein kinase Fer (Homo sapiens) (UniProt P16591). Particulars: at 0.1 µM.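 Further: reported figures are averaged percent inhibition of FER.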
Tyrosine-protein kinase Fer (Homo sapiens), sequence (P16591 whole entry, looked up): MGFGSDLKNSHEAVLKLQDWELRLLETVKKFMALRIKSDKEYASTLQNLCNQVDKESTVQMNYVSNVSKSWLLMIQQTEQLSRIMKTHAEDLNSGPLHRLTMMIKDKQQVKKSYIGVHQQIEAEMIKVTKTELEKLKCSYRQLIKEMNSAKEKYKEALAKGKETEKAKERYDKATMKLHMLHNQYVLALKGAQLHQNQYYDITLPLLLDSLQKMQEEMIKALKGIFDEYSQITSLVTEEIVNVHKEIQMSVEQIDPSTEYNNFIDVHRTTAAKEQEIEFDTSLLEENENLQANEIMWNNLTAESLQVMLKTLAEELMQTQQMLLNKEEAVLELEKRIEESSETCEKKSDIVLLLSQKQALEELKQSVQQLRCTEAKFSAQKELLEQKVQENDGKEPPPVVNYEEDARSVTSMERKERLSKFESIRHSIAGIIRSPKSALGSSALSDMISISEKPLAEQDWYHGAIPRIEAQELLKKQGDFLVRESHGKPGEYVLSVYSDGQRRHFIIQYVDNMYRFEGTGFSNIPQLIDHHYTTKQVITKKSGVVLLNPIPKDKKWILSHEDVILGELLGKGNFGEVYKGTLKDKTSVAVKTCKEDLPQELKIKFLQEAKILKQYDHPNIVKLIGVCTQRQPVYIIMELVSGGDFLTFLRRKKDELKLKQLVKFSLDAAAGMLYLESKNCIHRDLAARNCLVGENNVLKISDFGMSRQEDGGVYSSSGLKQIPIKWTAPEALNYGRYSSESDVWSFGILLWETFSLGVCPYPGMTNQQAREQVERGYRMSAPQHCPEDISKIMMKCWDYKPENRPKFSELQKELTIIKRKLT

Receptor tyrosine-protein kinase erbB-2 (Homo sapiens), sequence (P04626 whole entry): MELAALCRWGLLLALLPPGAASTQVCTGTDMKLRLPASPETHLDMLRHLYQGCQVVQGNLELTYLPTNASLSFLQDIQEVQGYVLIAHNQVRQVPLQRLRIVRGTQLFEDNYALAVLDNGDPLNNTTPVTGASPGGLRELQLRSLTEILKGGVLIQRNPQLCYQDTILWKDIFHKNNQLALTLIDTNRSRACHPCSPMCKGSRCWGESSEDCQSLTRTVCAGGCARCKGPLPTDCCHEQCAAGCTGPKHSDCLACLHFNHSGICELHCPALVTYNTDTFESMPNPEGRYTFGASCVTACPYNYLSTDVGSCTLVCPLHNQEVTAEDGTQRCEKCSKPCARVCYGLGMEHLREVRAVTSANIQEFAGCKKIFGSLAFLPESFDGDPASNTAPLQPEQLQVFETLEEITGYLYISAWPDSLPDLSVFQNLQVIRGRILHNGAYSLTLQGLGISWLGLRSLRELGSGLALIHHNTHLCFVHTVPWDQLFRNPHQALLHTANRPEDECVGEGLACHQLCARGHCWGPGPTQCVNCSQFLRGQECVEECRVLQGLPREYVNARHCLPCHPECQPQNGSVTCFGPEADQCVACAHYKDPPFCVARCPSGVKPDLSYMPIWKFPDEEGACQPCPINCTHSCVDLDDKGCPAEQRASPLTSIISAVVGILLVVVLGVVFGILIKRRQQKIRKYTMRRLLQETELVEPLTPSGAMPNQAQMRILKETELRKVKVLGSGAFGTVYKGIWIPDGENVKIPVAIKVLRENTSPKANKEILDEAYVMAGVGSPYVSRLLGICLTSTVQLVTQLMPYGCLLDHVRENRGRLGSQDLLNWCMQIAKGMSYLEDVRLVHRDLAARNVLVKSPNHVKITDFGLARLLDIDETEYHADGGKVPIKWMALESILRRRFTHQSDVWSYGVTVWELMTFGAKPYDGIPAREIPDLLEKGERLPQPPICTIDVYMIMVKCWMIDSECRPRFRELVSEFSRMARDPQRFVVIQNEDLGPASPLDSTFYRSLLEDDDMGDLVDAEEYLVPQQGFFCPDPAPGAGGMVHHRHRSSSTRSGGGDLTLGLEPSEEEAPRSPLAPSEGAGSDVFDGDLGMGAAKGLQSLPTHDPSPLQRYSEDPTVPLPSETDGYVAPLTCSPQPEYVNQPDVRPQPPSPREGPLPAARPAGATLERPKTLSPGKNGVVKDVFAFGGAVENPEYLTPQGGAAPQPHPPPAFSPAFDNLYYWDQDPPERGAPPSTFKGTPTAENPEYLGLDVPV
Receptor tyrosine-protein kinase erbB-4 (Homo sapiens), sequence (Q15303 whole entry): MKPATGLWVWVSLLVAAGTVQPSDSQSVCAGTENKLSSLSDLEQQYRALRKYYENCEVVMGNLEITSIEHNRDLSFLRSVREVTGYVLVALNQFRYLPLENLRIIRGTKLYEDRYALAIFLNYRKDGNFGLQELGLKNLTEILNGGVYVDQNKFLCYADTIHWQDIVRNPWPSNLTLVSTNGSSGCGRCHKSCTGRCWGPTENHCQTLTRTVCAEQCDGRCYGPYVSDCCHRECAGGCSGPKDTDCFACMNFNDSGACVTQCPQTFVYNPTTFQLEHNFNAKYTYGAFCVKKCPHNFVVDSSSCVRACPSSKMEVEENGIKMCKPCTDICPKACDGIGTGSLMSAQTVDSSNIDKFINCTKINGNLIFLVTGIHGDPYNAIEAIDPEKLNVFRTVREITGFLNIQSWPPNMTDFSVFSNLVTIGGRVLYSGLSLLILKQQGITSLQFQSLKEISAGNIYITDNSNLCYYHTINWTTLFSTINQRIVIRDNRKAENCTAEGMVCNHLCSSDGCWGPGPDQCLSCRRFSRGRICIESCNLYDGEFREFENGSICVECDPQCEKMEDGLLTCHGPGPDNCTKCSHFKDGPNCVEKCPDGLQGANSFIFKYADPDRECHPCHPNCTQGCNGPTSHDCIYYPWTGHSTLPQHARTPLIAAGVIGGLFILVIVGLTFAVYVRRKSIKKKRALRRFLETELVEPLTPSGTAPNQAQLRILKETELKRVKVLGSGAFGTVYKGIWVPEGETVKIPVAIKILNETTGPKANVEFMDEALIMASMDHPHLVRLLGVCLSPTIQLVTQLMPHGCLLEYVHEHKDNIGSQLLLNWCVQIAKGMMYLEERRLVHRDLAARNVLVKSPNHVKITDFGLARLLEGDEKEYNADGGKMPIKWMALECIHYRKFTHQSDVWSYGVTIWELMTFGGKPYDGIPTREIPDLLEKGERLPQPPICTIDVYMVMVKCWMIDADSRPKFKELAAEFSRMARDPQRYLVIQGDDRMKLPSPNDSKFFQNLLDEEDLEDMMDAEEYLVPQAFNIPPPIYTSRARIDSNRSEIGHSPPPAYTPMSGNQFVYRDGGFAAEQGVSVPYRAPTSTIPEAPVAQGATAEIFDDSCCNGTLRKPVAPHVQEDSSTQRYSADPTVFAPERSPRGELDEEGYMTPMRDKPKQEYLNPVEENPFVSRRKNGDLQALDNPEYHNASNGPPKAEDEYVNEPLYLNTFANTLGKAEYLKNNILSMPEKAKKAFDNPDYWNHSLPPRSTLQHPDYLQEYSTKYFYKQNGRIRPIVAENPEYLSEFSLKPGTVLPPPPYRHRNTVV

Turning to `COc1ccc(-c2nn3ncccc3c2-c2ccnc(Nc3ccc(F)c(F)c3)n2)cc1`, the inhibition came to 18.6% in [1]; 4.77% in experiment [2]; 3.59% in experiment [3]; 1.49% in experiment [4]; 7.6% in experiment [5]; 4.95% in [6]. The inhibition came to 5.88% in [7], 27.1% in [8], 71.3% in experiment [9] and 4.09% in experiment [10].

With `Fc1cccc(COc2ccc(Nc3ncncc3C#Cc3ccccc3)cc2Cl)c1`, the inhibition is 11.3% in experiment [1]; 4.96% in [2]; 3.65% in experiment [3]; 1.3% in experiment [4]; 2.18% in experiment [5]; 3.69% in [6]. Moreover, the inhibition worked out at 4.08% in experiment [7], 9.32% in experiment [8], 19% in experiment [9] and 2.19% in [10].

Turning to `COC(=O)Nc1nc2cc(Oc3ccc(NC(=O)Nc4ccccc4)cc3)ccc2[nH]1`, the inhibition in experiment [1] worked out at 4.12%; in [2], 3.87%; in experiment [3], 1.72%; in [4], 0.78%; in experiment [5], 0.42%; in [6], 3.5%. Also, the inhibition in experiment [7] came to 3.12%; in experiment [8], 7.18%; in experiment [9], 7.92%; in experiment [10] it was 2.73%.

Regarding `CNC(=O)c1sc(-n2cnc3cc(OC)c(OC)cc32)cc1OCc1ccccc1C(F)(F)F`, the inhibition amounted to 14% in [1]; 4.48% in [2]; 3.52% in [3]; 0.98% in experiment [4]; 5.78% in experiment [5]; 2.12% in [6]. Moreover, the inhibition was found to be 3.74% in [7], 6.92% in [8], 10.3% in [9] and 2.95% in experiment [10].

In the case of `Cc1nnc(-c2cccc(-c3ccc(C(=O)NCC4CC4)cc3)c2)o1`, the inhibition is 9.32% in [1]; 4.24% in experiment [2]; 5.58% in experiment [3]; 1.46% in [4]; 2.08% in experiment [5]; 2.59% in experiment [6]. Also, the inhibition stood at 5.51% in [7], 8.69% in experiment [8], 12.5% in [9] and 3.39% in [10].

As for `CNC(=O)c1cncc(/C=C/c2ccccc2C)c1`, the inhibition in experiment [1] worked out at 19.7%; in [2], 5.82%; in experiment [3], 4.91%; in [4], 1.77%; in [5], 9.19%; in experiment [6], 2.44%. Besides, the inhibition in [7] is 6.67%; in [8] it was 13.2%; in experiment [9] it was 14.8%; in experiment [10] it was 4.15%.

Regarding `Cc1cc(O)cc(C)c1/C=C/c1cncc(C(=O)OC(C)(C)C)c1`, the inhibition in [1] was found to be 68%; in experiment [2], 17.4%; in [3] it was 49.2%; in [4] it was 24.8%; in experiment [5], 70.4%; in experiment [6], 1.78%. Also, the inhibition was 2.48% in experiment [7], 8.1% in [8], 16.1% in experiment [9] and 4.09% in [10].

For the molecule `OCCCNc1nccc(-c2c(-c3ccc(F)cc3)nn3cc(C(F)(F)F)ccc23)n1`, the inhibition in experiment [1] came out at 28.2%; in experiment [2] it was 4.77%; in experiment [3], 1.45%; in [4], 1.6%; in [5] it was 7.56%; in experiment [6], 0.24%. The inhibition in experiment [7] is -0.41%; in experiment [8] it was 8.07%; in [9], 14.4%; in [10], 1.98%.

As for `CN1CCN(Cc2ccc(-c3cc4ncnc(Nc5ccc(OCc6cccc(F)c6)c(Cl)c5)c4s3)o2)CC1`, the inhibition in [1] is 8.33% and 7.32%; in [2] it was 3.73% and 7.71%; in experiment [3] it was 4.63% and 4.53%; in experiment [4] it was 0.3% and 3.67%; in [5], 6.48% and 3.12%; in experiment [6], 5.26% and 7.95%. Further, the inhibition in experiment [7] was 62.3% and 65%; in [8], 81.7% and 91.1%; in [9] it was 93% and 97.8%; in [10], 1.93% and 6.27%.

`Nc1ncnc2occ(-c3ccc(NC(=O)Nc4cc(C(F)(F)F)ccc4F)cc3)c12`: the inhibition is 80.2% and 81.5% in experiment [1]; 26.4% and 1.64% in experiment [2]; 63.5% and 51.1% in [3]; 30.6% and 20.3% in experiment [4]; 84.8% and 72.7% in experiment [5]; 0.55% and 1.68% in experiment [6]. Besides, the inhibition was -4.37% and 6.37% in experiment [7]; 5.76% and -0.4% in experiment [8]; 4.08% and 3.51% in experiment [9]; 6.66% and 0.72% in experiment [10].
